According to PubChem BioAssay (NCATS):
Records with an inconclusive call do not appear. Active and inactive are the calls of the source. Calls follow the shape of the dose curve; as a rule, active = well fitted cell-killing curve with a large enough effect; inconclusive = small, poorly fitted or top-dose-only effect, or effect the other way; inactive = no such curve, though single readings can be large or run the other way.

Assay: Quantitative High-Throughput drug screen in 47 multiple myeloma cell lines against the NCATS MIPE library collection: Karpas25_ECACC cell viability assay (AID 1918968; also: nearly all actives have a fitted effect of over 35% in size)
Conditions: Karpas25 myeloma viability, CellTiter-Glo ATP, 48 h; series mostly up to 45.8 µM
Text: PI: Beverly A. Mock Ph.D.
Laboratory of Cancer Biology and Genetics,
Center for Cancer Research, National Cancer Institute,
National Institute of Health, Bethesda, Maryland
Drug resistance and disease progression are common in multiple myeloma (MM) patients, underscoring the need for new therapeutic combinations. […] We hypothesized that effective combinations would reduce MYC expression and enhance p16 activity. […] These preclinical data identify potentially useful drug combinations for evaluation in drug-resistant MM and reveal potential mechanisms of combined drug sensitivity.
Described herein is the primary MIPE qHTS used to cherrypick compounds. Validated compounds were then further tested for potential synergistic activiy.
[1] Peat TJ, Gaikwad SM, Dubois W, Gyabaah-Kessie N, Zhang S, Gorjifard S, Phyo Z, Andres M, Hughitt VK, Simpson RM, Miller MA, Girvin AT, Taylor A, Williams D, D'Antonio N, Zhang Y, Rajagopalan A, Flietner E, Wilson K, Zhang X, Shinn P, Klumpp-Thomas C, McKnight C, Itkin Z, Chen L, Kazandijian D, Zhang J, Michalowski AM, Simmons JK, Keats J, Thomas CJ, Mock BA. Drug combinations identified by high-throughput screening promote cell cycle transition and upregulate Smad pathways in myeloma. Cancer Lett. 2023 Aug 1;568:216284. doi: 10.1016/j.canlet.2023.216284. Epub 2023 Jun 24. PMID: 37356470; PMCID: PMC10408729.
SEQUENCE No. (e.g., 1, 2, 3, etc.); […] (e.g., Cells, Incubation, Reagent, etc.); VALUE and DESCRIPTION.
1; Cells; 5 uL; white, solid bottom 1536-well Greiner assay plate.
2; Compounds; 23 nL; Kalypsis pin tool (Wako USA) equipped with a 1536-well pin head to transfer to the assay plates.
3; Incubation; 48 hours; 37C incubation.
4; Reagent;5uL; CellTiter Glo (Promega).
5; Detector; 425V; Luminescence; Viewlux PerkinElmer.
NOTES (numbers refer to Sequence numbers above)
1. The cell-based screening methods employed in this study were like those previously published. Briefly, the corresponding myeloma cell lines were screened in 1,536-well plates with 500 cells, 5-uL per well for inhibition of cell viability (assessed by measuring ATP levels with CellTiterGlo).
2. NCATS MIPE 4.0 library of approved and investigational drugs were added using the Kalypsis pin tool. Wells treated with DMSO only for 100% viability and media only wells for 0% viability were used as controls.
3. The assay plates were covered and incubated for 48 hours in a 37C, 5% CO2 incubator with controlled humidity.
4. After 48 hours, CellTilter-GloTM luminescent substrate mix (Promega) reagent was added to the assay plate and plates we incubated for 5 min at room temperature.
5. Signal was measured as median relative luminescence units on a ViewLux (PerkinElmer) multiplate reader.
[1] Heske CM, Davis MI, Baumgart JT, Wilson K, Gormally MV, Chen L, Zhang X, Ceribelli M, Duveau DY, Guha R, Ferrer M, Arnaldez FI, Ji J, Tran HL, Zhang Y, Mendoza A, Helman LJ, Thomas CJ. Matrix Screen Identifies Synergistic Combination of PARP Inhibitors and Nicotinamide Phosphoribosyltransferase (NAMPT) Inhibitors in Ewing Sarcoma. Clin Cancer Res. 2017 Dec 1;23(23):7301-7311. doi: 10.1158/1078-0432.CCR-17-1121. Epub 2017 Sep 12. PMID: 28899971; PMCID: PMC6636827.
Potency is read from the fitted curve at half-maximal effect.

SMILES | Potency
C[C@H](Cn1cnc2c(N)ncnc21)OCP(=O)(O)O | inactive
O=C(c1ccccc1)c1ccc2n1CCC2C(=O)O (stereo not given) | 2.96 µM (active)
N[C@@H](Cc1cc(I)c(Oc2cc(I)c(O)c(I)c2)c(I)c1)C(=O)O | inactive
CC(=O)O[C@H]1C(=O)[C@@]2(C)C([C@H](OC(=O)c3ccccc3)[C@]3(O)C[C@H](OC(=O)[C@H](O)[C@@H](NC(=O)c4ccccc4)c4ccccc4)C(C)=C1C3(C)C)[C@]1(OC(C)=O)CO[C@@H]1C[C@@H]2O (stereo not given in full) | inactive
Oc1ccc(OCc2ccccc2)cc1 | inactive
Clc1ccc(C(Cn2ccnc2)OCc2ccsc2Cl)c(Cl)c1 (stereo not given) | 20.9 µM (active)
O=C(O)c1cn(-c2ccc(F)cc2)c2cc(N3CCNCC3)c(F)cc2c1=O | inactive
O=C(O)CCNC(=O)c1ccc(N=Nc2ccc(O)c(C(=O)O)c2)cc1 | 0.0037 µM (active)
CN(C)C(=O)[C@H](O)[C@H](Cc1ccccc1)NC(=O)c1cc2cc(Cl)ccc2[nH]1 | 1.66 µM (active)
Clc1ccc(C(Cn2ccnc2)OCc2c(Cl)cccc2Cl)c(Cl)c1 (stereo not given) | 26.4 µM (active)
CC(C)c1ccc2c(c1)c(SC(C)(C)C)c(CC(C)(C)C(=O)O)n2Cc1ccc(Cl)cc1 | 20.9 µM (active)
COc1ccccc1N1CCN(CCN(C(=O)C2CCCCC2)c2ccccn2)CC1 | inactive
Cc1cc2cc3c(C)cc(=O)oc3c(C)c2o1 | 20.9 µM (active)
Clc1ccc2c(N3CCN(CCCN4CCN(c5ccnc6cc(Cl)ccc56)CC4)CC3)ccnc2c1 | inactive
COc1cc(OC)c(C(=O)CCCN2CCCC2)c(OC)c1 | inactive
CCCCN(CCCC)CCC(O)c1cc2c(Cl)cc(Cl)cc2c2cc(C(F)(F)F)ccc12 (stereo not given) | 14.8 µM (active)
Cc1c(C(=O)NN2CCCCC2)nn(-c2ccc(Cl)cc2Cl)c1-c1ccc(Cl)cc1 | 23.5 µM (active)
CC[C@]1(O)C[C@H]2CN(CCc3c([nH]c4ccccc34)[C@@](C(=O)OC)(c3cc4c(cc3OC)N(C=O)[C@H]3[C@@](O)(C(=O)OC)[C@H](OC(C)=O)[C@]5(CC)C=CCN6CC[C@]43[C@@H]65)C2)C1 | 0.0105 µM (active)
CCCCc1ccc2nc(NC(=O)OC)[nH]c2c1 | 0.0235 µM (active)
CCN(CC)CCOc1ccc(Nc2ncc3cc(-c4c(Cl)cccc4Cl)c(=O)n(C)c3n2)cc1 | 0.0209 µM (active)

SMILES | Potency
O=C(O)c1cc(=O)c2c(OCC(O)COc3cccc4oc(C(=O)O)cc(=O)c34)cccc2o1 | inactive
O=C(OC1C[C@H]2CC[C@@H](C1)[N+]21CCCC1)C(O)(c1ccccc1)c1ccccc1 (stereo not given in full) | inactive
CCC1=C(C)CN(C(=O)NCCc2ccc(S(=O)(=O)NC(=O)NC3CCC(C)CC3)cc2)C1=O (stereo not given) | inactive
CCC[C@@H]1C[C@@H](C(=O)N[C@@H]([C@H]2O[C@H](SC)[C@H](O)[C@@H](O)[C@H]2O)[C@@H](C)O)N(C)C1 | inactive
Cc1ccc(S(=O)(=O)NC(=O)NN2CC3CCCC3C2)cc1 (stereo not given) | 26.4 µM (active)
CCOC(=O)c1c(C)n(C)c2ccc(O)cc12 | inactive
O=C1c2c(O)cc(O)cc2OC(c2ccc(O)c(O)c2)C1O (stereo not given) | inactive
O=Nc1c(-c2c(O)[nH]c3cc(Br)ccc23)[nH]c2ccccc12 | 5.26 µM (active)
O=C(NOCC1CC1)c1ccc(F)c(F)c1Nc1ccc(I)cc1Cl | 11.8 µM (active)
Cc1nc(Nc2ncc(C(=O)Nc3c(C)cccc3Cl)s2)cc(N2CCN(CCO)CC2)n1 | 0.332 µM (active)
C[C@@H](c1ncncc1F)[C@](O)(Cn1cncn1)c1ccc(F)cc1F | inactive
CCCCCCCCCCCCCCCCCCCCCCO | inactive
Cc1cc(=O)c2c(O)c3c(O)cc(=O)c4c3c3c(cc(O)c1c23)C(C)(C)C=4O | 0.264 µM (active)
O=c1c(O)c(-c2ccc(O)cc2O)oc2cc(O)cc(O)c12 | 10.5 µM (active)
Cc1nc2n(c(=O)c1CCN1CCC(c3noc4cc(F)ccc34)CC1)CCCC2 | inactive
COC1=C(OC)C(=O)C(CCCCCCCCCCO)=C(C)C1=O | 13.2 µM (active)
O=C(CS(=O)Cc1ccco1)NCC=CCOc1cc(CN2CCCCC2)ccn1 (stereo not given) | 20.9 µM (active)
COc1cc2c(N3CCN(C(=O)Nc4ccc(OC(C)C)cc4)CC3)ncnc2cc1OCCCN1CCCCC1 | 9.35 µM (active)
CC(C)[C@H](N)C(=O)OCCOCn1cnc2c(=O)[nH]c(N)nc21 | inactive
NC(=NCc1ccccc1)NC(=O)c1nc(Cl)c(N)nc1N | 2.09 µM (active)
